Experimental data taken from PubChem BioAssay (EPA / NIEHS).
Active and inactive are the calls of the source. The calls were made as follows: active = hit-call score of the fitted dose curve at least 0.9, where 1 is the maximum; inactive = score below 0.9.

What was measured:
[1] = ATG_GRE_CIS: Attagene CIS-FACTORIAL HepG2 Assay for human Glucocorticoid Response Elements (GRE) (AID 2282947); conditions: HepG2 GRE cis-reporter, Attagene multiplex mRNA; actives raise or lower the signal
Summary of the method: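 Endogenous transcription factor activity is read through cis-element reporter constructs transiently transfected into HepG2 cells. After 24 h treatment, labelled RT-PCR products are resolved by capillary electrophoresis; DMSO sets baseline for bidirectional curve fitting.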

[2] = ATG_ISRE_CIS: Attagene CIS-FACTORIAL HepG2 Assay for human Interferon Regulatory Factor 1 (IRF1) binding to an Interferon-Stimulated Response Element (ISRE) (AID 2282948); conditions: HepG2 ISRE cis-reporter (Attagene), mRNA transcription readout; actives raise or lower the signal
Summary of the method: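 Quantitation relies on labelled RT-PCR fragments separated by capillary electrophoresis. Human HepG2 cells bearing cis-promoter reporter constructs were treated 24 h; DMSO served as baseline for bidirectional fitting.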

[3] = ATG_M_32_CIS: Attagene CIS-FACTORIAL HepG2 Assay for M32 Transcription Factor (Internal Marker) (AID 2282949); conditions: HepG2 Attagene cis-factorial M32 reporter, mRNA; actives raise or lower the signal;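 also: background control marker of the multiplexed CIS panel rather than a real target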
Summary of the method: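 Following 24 h chemical exposure of HepG2 cells transiently expressing cis-promoter reporter constructs, reporter transcript levels were determined by RT-PCR with fluorescent labelling and capillary electrophoresis, then fitted bidirectionally against DMSO.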

[4] = ATG_M_06_CIS: Attagene CIS-FACTORIAL HepG2 Assay for M06 Transcription Factor (Internal Marker) (AID 2282950); conditions: HepG2 Attagene CIS-FACTORIAL M06 internal marker reporter; actives raise or lower the signal
Summary of the method: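 Steps: transfect HepG2 with multiplexed cis-element reporter constructs; dose chemical 24 h; extract RNA with DNase treatment; reverse-transcribe, PCR-amplify, 6-FAM label, HpaI digest; separate fragments by capillary electrophoresis. Activity fitted both directions versus DMSO.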

[5] = biological target: Hypoxia-inducible factor 1-alpha (Homo sapiens) (UniProt Q16665); experiment: ATG_HIF1a_CIS: Attagene CIS-FACTORIAL HepG2 Assay for human Hypoxia Inducible Factor 1 (HIF1A) (AID 2282951); conditions: HepG2 Attagene cis-factorial HIF1a reporter transcription; actives raise or lower the signal
Sequence of Hypoxia-inducible factor 1-alpha (Homo sapiens) (Q16665 whole entry, looked up): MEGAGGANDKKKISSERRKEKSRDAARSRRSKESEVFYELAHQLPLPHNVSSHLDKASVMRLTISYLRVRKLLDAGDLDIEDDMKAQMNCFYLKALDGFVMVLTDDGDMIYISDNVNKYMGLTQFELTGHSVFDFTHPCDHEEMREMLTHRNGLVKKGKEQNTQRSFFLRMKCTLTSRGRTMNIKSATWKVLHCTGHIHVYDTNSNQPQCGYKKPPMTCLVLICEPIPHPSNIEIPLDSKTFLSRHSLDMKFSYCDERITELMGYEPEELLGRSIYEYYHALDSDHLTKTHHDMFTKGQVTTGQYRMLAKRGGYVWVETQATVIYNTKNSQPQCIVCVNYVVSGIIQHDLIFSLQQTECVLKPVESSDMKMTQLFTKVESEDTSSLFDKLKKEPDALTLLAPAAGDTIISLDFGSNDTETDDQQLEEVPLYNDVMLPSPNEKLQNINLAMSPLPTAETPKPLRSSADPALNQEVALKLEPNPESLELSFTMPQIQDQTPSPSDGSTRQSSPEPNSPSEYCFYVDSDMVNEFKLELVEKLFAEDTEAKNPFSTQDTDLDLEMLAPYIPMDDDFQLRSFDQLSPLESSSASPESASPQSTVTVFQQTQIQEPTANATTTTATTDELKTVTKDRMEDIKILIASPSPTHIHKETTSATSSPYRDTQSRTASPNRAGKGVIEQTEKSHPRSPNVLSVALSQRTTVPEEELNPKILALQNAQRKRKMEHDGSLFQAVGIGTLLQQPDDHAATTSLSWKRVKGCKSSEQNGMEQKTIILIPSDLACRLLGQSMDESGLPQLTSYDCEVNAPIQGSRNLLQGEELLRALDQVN
Summary of the method: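 Cis-element reporter constructs were transiently transfected into HepG2 cells, which were treated for 24 h; reporter RNA was reverse-transcribed, amplified, labelled and resolved by capillary electrophoresis.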

[6] = biological target: Hepatocyte nuclear factor 6 (Homo sapiens) (UniProt Q9UBC0); experiment: ATG_HNF6_CIS: Attagene CIS-FACTORIAL HepG2 Assay for human Hepatocyte Nuclear Factor 6 (HNF6) (AID 2282952); conditions: HepG2 Attagene cis-factorial HNF6 reporter transcription; actives raise or lower the signal
Sequence of Hepatocyte nuclear factor 6 (Homo sapiens) (Q9UBC0 whole entry, looked up): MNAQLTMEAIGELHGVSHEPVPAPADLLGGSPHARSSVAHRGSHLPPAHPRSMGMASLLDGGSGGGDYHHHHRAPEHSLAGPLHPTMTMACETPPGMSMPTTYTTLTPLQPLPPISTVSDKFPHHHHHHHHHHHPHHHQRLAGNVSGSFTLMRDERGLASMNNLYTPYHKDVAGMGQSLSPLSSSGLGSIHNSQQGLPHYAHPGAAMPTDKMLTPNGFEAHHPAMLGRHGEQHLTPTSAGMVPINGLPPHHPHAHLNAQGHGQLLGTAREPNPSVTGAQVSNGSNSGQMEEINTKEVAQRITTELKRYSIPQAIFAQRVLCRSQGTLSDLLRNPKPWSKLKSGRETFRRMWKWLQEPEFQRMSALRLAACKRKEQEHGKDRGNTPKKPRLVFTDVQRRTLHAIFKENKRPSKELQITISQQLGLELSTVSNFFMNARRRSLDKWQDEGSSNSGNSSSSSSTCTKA
Summary of the method: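 Multiplexed mRNA reporter assay in transfected HepG2; 24 h dosing; RT-PCR plus capillary electrophoresis fluorescence; DMSO-referenced bidirectional curve fitting.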

[7] = biological target: Heat shock factor protein 1 (Homo sapiens) (UniProt Q00613); experiment: ATG_HSE_CIS: Attagene CIS-FACTORIAL HepG2 Assay for human Heat Shock Transcription Factor 1 (HSE) (AID 2282953); conditions: HepG2 HSE cis-reporter, Attagene RNA transcription; actives raise or lower the signal
Sequence of Heat shock factor protein 1 (Homo sapiens) (Q00613 whole entry, looked up, the tested form may be a part): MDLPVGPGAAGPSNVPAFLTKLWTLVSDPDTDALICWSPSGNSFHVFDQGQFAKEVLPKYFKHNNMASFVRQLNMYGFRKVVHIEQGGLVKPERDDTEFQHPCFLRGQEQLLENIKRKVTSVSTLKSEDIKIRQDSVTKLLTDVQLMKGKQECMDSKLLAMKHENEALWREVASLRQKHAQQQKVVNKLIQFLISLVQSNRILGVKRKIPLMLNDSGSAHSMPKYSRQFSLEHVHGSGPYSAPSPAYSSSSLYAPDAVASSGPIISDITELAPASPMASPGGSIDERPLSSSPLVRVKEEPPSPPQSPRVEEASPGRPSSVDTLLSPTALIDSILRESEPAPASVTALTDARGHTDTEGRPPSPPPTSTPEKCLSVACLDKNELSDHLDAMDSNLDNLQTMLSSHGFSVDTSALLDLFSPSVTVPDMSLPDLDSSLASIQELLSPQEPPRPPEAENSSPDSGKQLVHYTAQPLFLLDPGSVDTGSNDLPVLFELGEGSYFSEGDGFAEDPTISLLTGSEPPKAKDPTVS
Summary of the method: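 Cells were transfected with cis-element-driven reporter constructs, dosed for 24 h, then total RNA was reverse-transcribed and reporter cDNA amplified, FAM-labelled and digested with HpaI. Fragments were resolved by capillary electrophoresis; gain or loss was fitted against DMSO.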

[8] = ATG_MRE_CIS: Attagene CIS-FACTORIAL HepG2 Assay for human Metal Responsive Element (MRE) (AID 2282954); conditions: HepG2 MRE cis-reporter transcription, Attagene multiplex; actives raise or lower the signal
Summary of the method: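 Fluorescent reporter fragments separated by capillary electrophoresis give mRNA induction for the MRE unit after 24 h treatment of transfected HepG2 cells. Endogenous transcription-factor activity is read; DMSO serves as negative control and baseline.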

[9] = biological target: Paired box protein Pax-6 (Homo sapiens) (UniProt P26367); experiment: ATG_Pax6_CIS: Attagene CIS-FACTORIAL HepG2 Assay for human Paired Box 6 (PAX6) (AID 2282956); conditions: HepG2 CIS-FACTORIAL PAX6 reporter transcription, RNA readout; actives raise or lower the signal
Sequence of Paired box protein Pax-6 (Homo sapiens) (P26367 whole entry, looked up): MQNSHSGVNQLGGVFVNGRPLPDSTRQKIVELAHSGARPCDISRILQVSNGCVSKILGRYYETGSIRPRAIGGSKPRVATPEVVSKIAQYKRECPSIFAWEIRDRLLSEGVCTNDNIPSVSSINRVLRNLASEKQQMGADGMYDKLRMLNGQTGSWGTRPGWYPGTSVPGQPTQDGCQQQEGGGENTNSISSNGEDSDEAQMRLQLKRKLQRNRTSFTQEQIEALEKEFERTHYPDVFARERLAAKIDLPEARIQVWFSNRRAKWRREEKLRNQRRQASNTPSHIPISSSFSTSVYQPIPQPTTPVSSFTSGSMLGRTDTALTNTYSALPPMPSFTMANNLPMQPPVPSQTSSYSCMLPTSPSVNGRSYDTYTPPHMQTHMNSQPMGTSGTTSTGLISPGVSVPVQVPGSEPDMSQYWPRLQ
Summary of the method: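 After twenty-four hours of chemical exposure, transfected HepG2 cells are harvested for RNA. Cis-promoter reporter transcripts are amplified, fluorescently labelled and sized by capillary electrophoresis, with gain and loss of signal scored against DMSO.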

[10] = ATG_PPRE_CIS: Attagene CIS-FACTORIAL HepG2 Assay for human Peroxisome Proliferator-activated Response Element (PPRE) (AID 2282958); conditions: HepG2 PPRE cis-element reporter, Attagene transcription factor profiling; actives raise or lower the signal
Summary of the method: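 DMSO served as negative control and baseline for bidirectional curve fitting. Signal came from PPRE-regulated reporter mRNA in HepG2 cells, measured 24 h post-dosing by RT-PCR, 6-FAM primer extension and capillary electrophoresis.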

[11] = ATG_Sox_CIS: Attagene CIS-FACTORIAL HepG2 Assay for human SRY-box transcription factor (SOX) (AID 2282960); conditions: HepG2 Attagene cis-factorial SOX reporter, mRNA; actives raise or lower the signal
Summary of the method: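 Fluorescence-labelled cDNA fragments from reporter transcripts, sized by CE, give the signal. Cells: HepG2, transiently transfected with cis-regulated reporter units. Exposure 24 h; DMSO negative control; bidirectional curve fitting.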

[12] = biological target: Transcription factor Sp1 (Homo sapiens) (UniProt P08047); experiment: ATG_Sp1_CIS: Attagene CIS-FACTORIAL HepG2 Assay for human Specificity Protein 1 (Sp1) (AID 2282961); conditions: HepG2 Sp1 cis-reporter transcription, actives raise or lower the signal
Sequence of Transcription factor Sp1 (Homo sapiens) (P08047 whole entry, looked up): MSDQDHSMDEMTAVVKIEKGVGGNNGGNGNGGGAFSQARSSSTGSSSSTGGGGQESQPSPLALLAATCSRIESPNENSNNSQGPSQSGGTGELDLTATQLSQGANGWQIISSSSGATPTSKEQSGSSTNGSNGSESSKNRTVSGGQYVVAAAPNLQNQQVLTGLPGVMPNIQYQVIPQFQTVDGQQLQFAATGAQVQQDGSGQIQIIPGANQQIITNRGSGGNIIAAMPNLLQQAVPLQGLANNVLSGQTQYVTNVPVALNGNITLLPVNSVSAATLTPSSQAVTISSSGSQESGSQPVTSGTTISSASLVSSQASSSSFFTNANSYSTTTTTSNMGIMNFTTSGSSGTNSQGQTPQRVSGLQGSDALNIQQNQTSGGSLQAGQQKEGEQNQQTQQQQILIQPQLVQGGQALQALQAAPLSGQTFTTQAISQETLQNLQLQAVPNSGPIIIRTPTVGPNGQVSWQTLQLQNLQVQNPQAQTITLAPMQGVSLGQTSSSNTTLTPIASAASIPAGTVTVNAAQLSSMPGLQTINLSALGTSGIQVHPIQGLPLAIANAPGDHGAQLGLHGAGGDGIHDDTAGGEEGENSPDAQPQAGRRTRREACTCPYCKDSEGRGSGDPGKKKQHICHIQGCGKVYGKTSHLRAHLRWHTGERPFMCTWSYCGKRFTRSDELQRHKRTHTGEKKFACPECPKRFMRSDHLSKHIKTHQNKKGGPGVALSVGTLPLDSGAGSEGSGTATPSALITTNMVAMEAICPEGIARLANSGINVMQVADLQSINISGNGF
Summary of the method: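 Chemicals are dosed onto HepG2 cells transfected with multiple cis-promoter reporter constructs, and after 24 h reporter RNA is reverse-transcribed, PCR-amplified and resolved by capillary electrophoresis for fluorescence quantitation; activity is scored up or down against DMSO.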

[13] = ATG_SREBP_CIS: Attagene CIS-FACTORIAL HepG2 Assay for human Sterol Regulatory Element Binding (SREBP) (AID 2282962); conditions: HepG2 Attagene cis-factorial SREBP reporter, mRNA; actives raise or lower the signal
Summary of the method: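 Twenty-four hours after chemical dosing of transfected HepG2 cultures, reporter RNA was converted to cDNA, amplified, end-labelled with 6-FAM and resolved by capillary electrophoresis. Responses were fitted relative to DMSO.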

[14] = biological target: Signal transducer and activator of transcription 3 (Homo sapiens) (UniProt P40763); experiment: ATG_STAT3_CIS: Attagene CIS-FACTORIAL HepG2 Assay for human Signal Transducer and Activator of Transcription 3 (STAT3) (AID 2282963); conditions: HepG2, Attagene cis-factorial STAT3 reporter transcription; actives raise or lower the signal
Sequence of Signal transducer and activator of transcription 3 (Homo sapiens) (P40763 whole entry, looked up): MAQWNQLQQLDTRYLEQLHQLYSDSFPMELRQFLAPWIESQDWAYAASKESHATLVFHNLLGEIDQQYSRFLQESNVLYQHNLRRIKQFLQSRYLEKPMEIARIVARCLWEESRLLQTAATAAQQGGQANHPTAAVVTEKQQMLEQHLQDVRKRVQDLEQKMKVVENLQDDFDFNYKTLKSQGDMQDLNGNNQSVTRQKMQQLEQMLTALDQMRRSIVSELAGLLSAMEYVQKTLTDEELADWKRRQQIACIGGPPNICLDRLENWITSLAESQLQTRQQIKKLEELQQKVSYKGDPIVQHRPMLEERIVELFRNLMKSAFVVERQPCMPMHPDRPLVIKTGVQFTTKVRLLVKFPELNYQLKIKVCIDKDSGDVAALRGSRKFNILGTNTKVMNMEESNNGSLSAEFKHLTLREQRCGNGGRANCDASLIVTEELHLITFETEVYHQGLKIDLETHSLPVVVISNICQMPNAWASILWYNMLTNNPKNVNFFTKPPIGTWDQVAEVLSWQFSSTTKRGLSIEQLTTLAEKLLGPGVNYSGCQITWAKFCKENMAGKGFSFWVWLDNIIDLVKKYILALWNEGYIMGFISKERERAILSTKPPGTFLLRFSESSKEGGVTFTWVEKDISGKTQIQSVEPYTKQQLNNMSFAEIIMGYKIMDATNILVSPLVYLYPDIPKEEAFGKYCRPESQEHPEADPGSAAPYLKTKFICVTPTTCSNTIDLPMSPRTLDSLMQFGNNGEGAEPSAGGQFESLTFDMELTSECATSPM
Summary of the method: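 Values derive from bidirectional fits relative to DMSO of reporter mRNA levels, measured by RT-PCR with capillary electrophoresis, in HepG2 cells carrying transiently transfected cis-regulated reporter units and exposed 24 h.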

[15] = ATG_TA_CIS: Attagene CIS-FACTORIAL HepG2 Assay for human TA Basal Promoter (AID 2282964); conditions: HepG2 Attagene CIS-factorial TA basal promoter reporter; actives raise or lower the signal
Summary of the method: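 Steps: transfect HepG2 with MRTUs; dose 24 h; isolate RNA, DNase-treat, reverse-transcribe; PCR and FAM-label reporter cDNA; digest with HpaI 2h at 37 C; run capillary electrophoresis. Activity fitted both directions against DMSO.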

[16] = ATG_TCF_b_cat_CIS: Attagene CIS-FACTORIAL HepG2 Assay for human T-Cell-Factor with beta-catenin (TCF/b-cat) (AID 2282965); conditions: HepG2 TCF/beta-catenin cis-reporter transcription, actives raise or lower the signal
Summary of the method: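 Cells of the HepG2 line carry transiently transfected reporter units whose promoters respond to endogenous factors. Twenty-four hours post-dosing, reporter mRNA induction is measured by fluorescent RT-PCR and capillary electrophoresis, with DMSO as baseline.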

[17] = ATG_PBREM_CIS: Attagene CIS-FACTORIAL HepG2 Assay for human Phenobarbital-responsive Enhancer Module (PBREM) (AID 2282955); conditions: HepG2 PBREM cis-reporter, Attagene multiplexed transcription; actives raise or lower the signal
Summary of the method: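 Multiplexed cis-reporter readout in human hepatoma HepG2 cells; PBREM-regulated transcript quantified after 24 h exposure by fluorescent RT-PCR fragment analysis. Signal changes up or down fitted relative to DMSO.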

[18] = ATG_PXRE_CIS: Attagene CIS-FACTORIAL HepG2 Assay for human Pregnane X Receptor Element (PXRE) (AID 2282957); conditions: HepG2 Attagene CIS-FACTORIAL PXRE reporter, mRNA; actives raise or lower the signal
Summary of the method: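 Cells: HepG2, transiently transfected reporter units under cis promoter control. Exposure: 24 h. Detection: reporter mRNA via RT-PCR/CE fluorescence; bidirectional fitting, DMSO-referenced.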

[19] = ATG_RORE_CIS: Attagene CIS-FACTORIAL HepG2 Assay for human RAR-related Orphan Receptor Element (RORE) (AID 2282959); conditions: HepG2 Attagene cis-factorial RORE reporter, mRNA; actives raise or lower the signal
Summary of the method: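 Transfect HepG2 with MRTUs; treat 24 h; extract RNA; RT with oligo(dT); PCR with reporter-specific primers; 6-FAM primer extension; HpaI digest 2 h at 37 C; capillary electrophoresis. Fit vs DMSO, bidirectional.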

Compound	outcome [1]	outcome [2]	outcome [3]	outcome [4]	outcome [5]	outcome [6]	outcome [7]	outcome [8]	outcome [9]	outcome [10]	outcome [11]	outcome [12]	outcome [13]	outcome [14]	outcome [15]	outcome [16]	outcome [17]	AC50 [18]	outcome [19]	outcome [18]
Nc1ccc(S(=O)(=O)O)c(N)c1	inactive	inactive	inactive	inactive	inactive	inactive	inactive	inactive	inactive	inactive	inactive	inactive	inactive	inactive	inactive	inactive	–	–	–	–
O=C(O)CCSCCC(=O)O	inactive	inactive	inactive	inactive	inactive	–	–	inactive	inactive	inactive	inactive	inactive	inactive	inactive	–	inactive	inactive	54.3 µM (active)	inactive	–
O=C(OCc1ccccc1)C(=O)OCc1ccccc1	inactive	inactive	inactive	inactive	inactive	inactive	–	inactive	inactive	inactive	inactive	inactive	–	inactive	inactive	inactive	inactive	–	–	inactive
CN(C)C(=N)N=C(N)N	inactive	inactive	inactive	inactive	inactive	inactive	–	inactive	inactive	inactive	inactive	inactive	inactive	–	inactive	inactive	inactive	–	–	inactive
NC(=O)NC1NC(=O)NC1=O (centres undefined)	inactive	inactive	inactive	inactive	inactive	inactive	–	inactive	inactive	inactive	inactive	inactive	inactive	inactive	inactive	inactive	inactive	–	inactive	inactive
C=CC[N+](C)(C)CC=C	inactive	inactive	inactive	inactive	inactive	inactive	–	inactive	inactive	inactive	inactive	inactive	inactive	inactive	inactive	inactive	–	–	inactive	inactive
COc1ccnc(CS(=O)c2nc3cc(OC(F)F)ccc3[nH]2)c1OC (centres undefined)	inactive	inactive	inactive	inactive	inactive	–	inactive	inactive	inactive	inactive	inactive	inactive	inactive	inactive	–	inactive	inactive	8.07 µM (active)	inactive	–
CC(=O)[O][Al][O]C(C)=O	inactive	inactive	inactive	inactive	inactive	inactive	–	inactive	inactive	inactive	inactive	inactive	inactive	inactive	inactive	inactive	inactive	6.49 µM (active)	inactive	–
